Bioassay records deposited in PubChem BioAssay by several laboratories.
Hsp70 act = Hsp70 transcriptional activators, primary screen, cell-based, HeLa, Hsp70 promoter luciferase, luminescence, 10 µM | HeLa Hsp70 promoter luciferase reporter; scaled: vehicle 0, proteasome-inhibitor control 100% | activation, % at 10 µM | 200,000 compounds, 0.04% hits;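 active = activation above the mean across all tested compounds plus 3 SD, cutoff set per campaign, cut at about 5.5% in these data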;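 also: 100% = MG132 at 30 µM as the positive control and 0% = DMSO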
S1P4 ag = S1P4 receptor agonists, primary screen, cell-based; S1P4-expressing cell line, agonist reporter assay; activation, % at 4.98 µM; 220,000 compounds, 0.35% hits; in the data active = activation above about 11%;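 also: 0% = DMSO vehicle and 100% = reference agonist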
Target sequence (O95977 whole entry, looked up): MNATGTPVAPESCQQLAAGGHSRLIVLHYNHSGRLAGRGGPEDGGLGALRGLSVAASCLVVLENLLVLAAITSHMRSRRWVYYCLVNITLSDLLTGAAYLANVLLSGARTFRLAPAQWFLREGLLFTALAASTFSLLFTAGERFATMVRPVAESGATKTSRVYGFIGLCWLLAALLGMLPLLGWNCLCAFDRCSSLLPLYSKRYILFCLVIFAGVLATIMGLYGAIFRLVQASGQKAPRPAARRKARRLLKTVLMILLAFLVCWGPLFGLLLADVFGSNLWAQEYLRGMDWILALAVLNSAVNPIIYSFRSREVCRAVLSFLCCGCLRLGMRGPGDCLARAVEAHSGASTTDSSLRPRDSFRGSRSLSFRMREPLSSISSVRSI
HSF-1 act = HSF-1 activators, primary screen, NIH3T3-HGL cells, MG132 stress, luminescence, single point. NIH3T3-HGL HSF-1 luciferase reporter, 8 h; 100% = twice DMSO control signal. activation, % at 9 µM. 300,000 compounds, 1.7% hits;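 active = mean replicate activation of at least 50% with a set share of replicates each reaching 50%; inconclusive = only one of those two conditions met; inactive = mean below 50% and too few replicates reaching it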;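 also: 0% = median of the neutral control wells and 100% = twice that signal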
S1P3 antagonist = S1P3 receptor antagonists, primary screen, cell-based; Sphingosine 1-phosphate receptor 3 (Homo sapiens), Q99500; CHO S1P3 NFAT-BLA reporter, FRET fluorescence, antagonist mode; inhibition, % at 4.98 µM; 170,000 compounds, 0.27% hits;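 active = inhibition above the plate cutoff, the mean inhibition of test wells on that plate plus 3 SD, cut at about 28% in these data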;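 also: cells challenged with S1P at its EC80 of 0.8 µM; blue over green emission ratio from cleaved BLA substrate after 4 h stimulation; 0% = S1P-stimulated wells and 100% = unstimulated DMSO-only wells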
S1P4 antag = S1P4 receptor antagonists, primary screen, cell-based | Sphingosine 1-phosphate receptor 4 (Homo sapiens), O95977 | inhibition, % at 4.98 µM | S1P4-expressing cells, antagonist mode, reporter read-out | 220,000 compounds, 0.26% hits; in the data active = inhibition above about 29%;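 also: 0% = wells stimulated with agonist and 100% = vehicle wells without agonist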
HSF1 inhib = HSF1 inhibitors in luciferase reporter cells, primary screen, cell-based, NIH3T3, luminescence. 300,000 compounds, 0.77% hits. NIH3T3-HGL HSE-luciferase, MG132-induced, luminescence 8 h; stronger effect = lower value. AID 2098, 2009. activity change, negative = inhibition, % at 7.5 µM (by protocol);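 active = more than half of replicate wells show activity change below -50%, luminescence cut by over half; inconclusive = some wells, but at most half, below -50%; inactive = no replicate well below -50%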;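 also: luciferase reports HSF-1 transcriptional activity via heat shock element; 0% = median of DMSO wells and -100% = zero luminescence signal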
Active calls of the source: *; ? = inconclusive; nt = not tested or not shown. A selection: hits, their analogues and other compounds. The true share with any hit is near 2.9%.

SMILES	Hsp70 act	S1P4 ag	HSF-1 act	S1P3 antagonist	S1P4 antag	HSF1 inhib
N/C(CCS(=O)(=O)c1ccc(Cl)cc1)=N\OC(=O)c1ccccc1C(F)(F)F	nt	0.4	7.7	-8.5	7.0	3.3
CCCCNc1nc(Nc2ccc(C)c(Cl)c2)c2cnn(C)c2n1	nt	nt	65.0*	nt	nt	13.7
COc1ccccc1/C=C/C=N/NC(=O)c1cccs1	nt	2.7	61.5*	21.3	-11.4	21.9
Cc1c(C(=O)Nc2ccc(F)cc2)sc2ncn(CC(=O)N3CCCCC3)c(=O)c12	nt	nt	-64.5	nt	nt	-54.7*
COC(C(=O)Nc1ccc(S(=O)(=O)Nc2ccc(F)cc2)cc1)c1ccccc1 (stereo not given)	-0.3	-0.2	16.9	8.7	-7.5	5.6
c1cnc2c(OCc3nc4ccccc4[nH]3)cccc2c1	0.0	2.0	67.5*	2.7	26.1	27.4
CC1(C)CSC(=S)N1S(=O)(=O)c1ccccc1	0.1	1.1	-19.6	-13.9	3.1	4.5
Cc1ccc(O)c(C(CC(=O)NC(C)C)c2ccccc2)c1 (stereo not given)	-0.1	1.4	25.2	0.7	-2.9	6.9
CCOc1ccccc1NC(=O)C(=O)NCCC1=CCCCC1	-0.2	1.7	11.6	2.2	-12.7	4.7
CSc1ccccc1C(=O)N1CCN(c2ncccn2)CC1	-0.3	-0.6	-76.6	-14.1	-15.1	-70.3*
COc1ccccc1/C=C/C=N/n1c(-c2cc(C)[nH]n2)n[nH]c1=S	-0.3	0.2	?	-2.1	-5.0	24.3
C[n+]1c(/C=C/c2ccc3c(c2)OCO3)ccc2ccccc21	-0.1	-0.6	-76.1	-7.5	-6.8	-71.9*
COc1cc(/C=N\Nc2nncn2N)ccc1OC(C)=O	nt	nt	55.8*	nt	nt	27.5
CC1(C)Cc2[nH]c3ccccc3c2C(C)(C)N1	nt	nt	-28.1	nt	nt	-15.4
COc1ccc(/C=C/c2nnc(NC(C)=O)s2)cc1	nt	-2.9	57.4*	-0.9	-7.1	29.7
Cc1cc(-c2n[nH]c(=S)n2/N=C/C=C/c2ccccc2)n[nH]1	-0.5	2.6	57.1*	9.2	-8.3	13.8
O=C(CSc1nc2ccccc2s1)Nc1ccc(Cl)c(S(=O)(=O)N2CCOCC2)c1	-0.3	1.5	46.8	-1.0	-6.1	13.6
Cn1c(CSc2nc3ccccc3n2C)nc2ccccc21	0.2	1.8	70.2*	nt	-1.1	30.6
CCOc1ccc(/C=N/Nc2ccccn2)cc1OC	0.4	-0.4	27.7	-9.4	-10.6	12.9
O=C(N/N=C/c1c[nH]c2ccccc12)c1[nH]c2ccc(Br)cc2c1-c1ccccc1	0.1	-0.1	-38.3	14.1	12.2	-20.6
O=C(CN1CCN(Cc2ccccc2Cl)CC1)N/N=C/C=C/c1ccco1	nt	-0.5	39.0	3.8	-1.8	8.0
Cc1ccccc1NC(=O)N1C2CCCC1CC(NC(=O)C1CC1)C2 (stereo not given)	-0.2	5.6	-76.4	-26.4	-10.4	-69.9*
CC(C)(NC(=O)c1cc(Cl)c2ccccc2c1O)C(=O)O	nt	3.1	-86.8	1.4	-21.5	-83.4*
Cc1nnc(N/N=C/c2ccc(-c3ccccc3F)o2)n1N	0.3	-0.5	36.8	-16.6	-8.7	27.0
Cc1ccc(N(NC(=O)C(O)(c2ccccc2)c2ccccc2)C(=O)CCl)cc1	-0.4	0.2	75.4*	-1.4	-3.5	72.3
SMILES	Hsp70 act	S1P4 ag	HSF-1 act	S1P3 antagonist	S1P4 antag	HSF1 inhib
COc1cc(NC(=O)Nc2ccc3c(c2)OCO3)cc(OC)c1OC	-0.3	1.2	-1.4	-2.9	-10.2	3.1
Cc1nn(S(=O)(=O)c2ccccc2)c(C)c1S(=O)(=O)N1CCC(C)CC1	nt	nt	-2.8	nt	nt	-1.9
CC(=O)N1CCC(N(CCCOC(C)C)S(=O)(=O)c2ccc([N+](=O)[O-])cc2)CC1	nt	nt	11.0	nt	nt	-4.7
COC(=O)C(=C/C=C/N1CCOCC1)C(=O)OC	nt	0.8	20.2	4.9	-7.4	18.2
Nc1cccn2c(-c3ccc(Cl)cc3)cnc12	0.2	3.7	22.2	5.4	-9.0	5.2
O=C(NNS(=O)(=O)c1ccc([N+](=O)[O-])cc1)c1cnn(-c2ccccc2)c1-n1cccc1	-0.5	-1.4	10.0	nt	-11.8	1.7
CC(=O)Nc1ccc(NC(=O)c2ccc(NS(=O)(=O)c3cc(C(C)(C)C)cc(C)c3C)cc2)cc1	-0.2	-0.3	109.9*	-16.0	-16.7	65.1
